From ChEMBL document CHEMBL3988442, “University of Dundee, Small-Polar-MMV Screening Library” (2021)
For some assays here: Results with a measured potency or affinity are listed apart.

What was measured:
Design in all cases: scale not given: direction of the effect not stated beside the values
[1] = target: Protein translocase subunit SecA (Escherichia coli (strain K12)) (UniProt P10408); assay: Assay to Identify E. coli SecA ATPase Inhibitors; assay type: functional; details: 30 µM
[2] = target: T1, Ubiquitin-activating enzyme e1, putative (Leishmania donovani (strain BPK282A1)) (UniProt E9BSI1); assay: Leishmania donovani Ubiquitin Activating Enzyme (LdE1); assay type: functional; details: 30 µM
T1 sequence (whole entry): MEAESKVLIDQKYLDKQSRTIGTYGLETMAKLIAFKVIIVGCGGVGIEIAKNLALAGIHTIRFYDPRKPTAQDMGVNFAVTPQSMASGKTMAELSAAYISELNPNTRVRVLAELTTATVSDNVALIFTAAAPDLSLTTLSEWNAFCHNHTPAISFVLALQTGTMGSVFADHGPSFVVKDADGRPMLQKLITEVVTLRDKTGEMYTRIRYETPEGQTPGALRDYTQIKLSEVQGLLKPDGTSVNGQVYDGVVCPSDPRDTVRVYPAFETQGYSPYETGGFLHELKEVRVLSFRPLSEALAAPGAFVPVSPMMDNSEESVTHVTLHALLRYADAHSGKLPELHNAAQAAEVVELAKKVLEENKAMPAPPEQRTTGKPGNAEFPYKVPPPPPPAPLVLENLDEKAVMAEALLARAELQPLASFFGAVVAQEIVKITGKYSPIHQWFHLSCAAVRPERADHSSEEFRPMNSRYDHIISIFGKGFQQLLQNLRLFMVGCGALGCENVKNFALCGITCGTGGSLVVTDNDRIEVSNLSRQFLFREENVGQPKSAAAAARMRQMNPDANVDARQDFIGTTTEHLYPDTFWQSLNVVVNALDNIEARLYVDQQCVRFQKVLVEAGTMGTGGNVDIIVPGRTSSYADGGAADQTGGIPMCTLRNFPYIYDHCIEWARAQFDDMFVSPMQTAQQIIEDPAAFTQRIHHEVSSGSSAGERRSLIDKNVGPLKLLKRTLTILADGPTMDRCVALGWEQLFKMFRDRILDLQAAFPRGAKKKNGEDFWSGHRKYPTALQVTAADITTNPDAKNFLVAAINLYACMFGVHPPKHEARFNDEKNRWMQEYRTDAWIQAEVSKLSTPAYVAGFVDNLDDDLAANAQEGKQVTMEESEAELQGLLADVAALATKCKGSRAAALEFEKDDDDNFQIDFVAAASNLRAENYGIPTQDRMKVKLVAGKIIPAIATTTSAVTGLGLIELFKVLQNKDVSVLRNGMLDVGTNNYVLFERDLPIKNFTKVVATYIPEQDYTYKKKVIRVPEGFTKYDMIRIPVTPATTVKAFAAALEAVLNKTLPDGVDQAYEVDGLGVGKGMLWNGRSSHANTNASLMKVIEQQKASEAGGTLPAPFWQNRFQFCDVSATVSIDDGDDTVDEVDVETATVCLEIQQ

[3] = target: AMP-activated protein kinase, AMPK (Homo sapiens) (UniProt P54646+O43741+P54619+Q9UGJ0+Q9Y478+Q13131+Q9UGI9); assay: AMP-dependent Kinase enzyme assay. An in vitro enzyme assay that detects ADP turnover that is directly proportional to AMPK activity. This uses naive AMPK that is activated during the assay with MK-8722; assay type: functional; details: 30 µM
[4] = target: Sialic acid-binding Ig-like lectin 9 (Homo sapiens) (UniProt Q9Y336); assay: Hs-Siglec9 ALPHAscreen SOP 20170721; details: 10 µM
Trypanosoma cruzi = assay: Trypanosoma cruzi phosphomannomutase and mannose-1-phosphate guanylyltransferase assay; assay type: functional; details: 10 µM
[5] = target: T2, Arginase-2, mitochondrial (Homo sapiens) (UniProt P78540); assay: in vitro enzyme assay to detect the production of urea directly proportional to the activity of Arginase II; assay type: functional; details: 33.3 µM; further: in the data most compounds retested in dose-response had high values
T2 sequence (whole entry): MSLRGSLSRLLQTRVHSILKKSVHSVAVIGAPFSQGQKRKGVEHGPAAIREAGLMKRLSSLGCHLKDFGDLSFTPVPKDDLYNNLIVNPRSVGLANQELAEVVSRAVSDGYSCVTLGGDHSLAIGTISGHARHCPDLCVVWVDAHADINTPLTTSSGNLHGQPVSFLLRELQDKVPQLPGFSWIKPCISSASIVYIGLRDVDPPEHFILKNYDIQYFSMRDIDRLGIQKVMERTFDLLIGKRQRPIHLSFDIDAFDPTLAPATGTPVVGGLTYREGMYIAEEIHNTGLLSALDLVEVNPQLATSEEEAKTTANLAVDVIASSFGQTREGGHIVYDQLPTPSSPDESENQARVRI

[6] = target: T3, Proteasome subunit beta (Trypanosoma cruzi) (UniProt O96673); assay: Trypanosoma cruzi proteasome chymotrypsin-like activity (TcProtChymo) assay.; further: in the data most compounds retested in dose-response had high values; assay type: functional; details: 9.37 µM
T3 sequence (whole entry): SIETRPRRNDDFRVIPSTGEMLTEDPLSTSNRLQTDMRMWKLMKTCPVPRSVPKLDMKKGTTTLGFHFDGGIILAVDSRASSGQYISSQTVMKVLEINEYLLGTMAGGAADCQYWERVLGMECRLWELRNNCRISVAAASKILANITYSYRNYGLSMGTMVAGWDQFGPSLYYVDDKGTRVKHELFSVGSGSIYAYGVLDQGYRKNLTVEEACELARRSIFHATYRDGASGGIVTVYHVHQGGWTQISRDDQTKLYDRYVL

Homo sapiens = organism: Homo sapiens; assay: To identify inhibition of the IFN signalling (Jak-Stat) pathway via expression of an eGFP reporter gene under the control of an IFN-stimulated response element (ISRE) containing MxA promoter.; assay type: functional; details: 30 µM
[7] = target: T4, Tyrosyl-tRNA synthetase, putative (Trypanosoma cruzi (strain CL Brener)) (UniProt Q4DSP6); assay: Trypanosoma cruzi tyrosyl tRNA synthetase (TcYRS) _High Tyrosine SOP; assay type: functional; details: 30 µM; further: in the data most compounds retested in dose-response had high values
T4 sequence (whole entry): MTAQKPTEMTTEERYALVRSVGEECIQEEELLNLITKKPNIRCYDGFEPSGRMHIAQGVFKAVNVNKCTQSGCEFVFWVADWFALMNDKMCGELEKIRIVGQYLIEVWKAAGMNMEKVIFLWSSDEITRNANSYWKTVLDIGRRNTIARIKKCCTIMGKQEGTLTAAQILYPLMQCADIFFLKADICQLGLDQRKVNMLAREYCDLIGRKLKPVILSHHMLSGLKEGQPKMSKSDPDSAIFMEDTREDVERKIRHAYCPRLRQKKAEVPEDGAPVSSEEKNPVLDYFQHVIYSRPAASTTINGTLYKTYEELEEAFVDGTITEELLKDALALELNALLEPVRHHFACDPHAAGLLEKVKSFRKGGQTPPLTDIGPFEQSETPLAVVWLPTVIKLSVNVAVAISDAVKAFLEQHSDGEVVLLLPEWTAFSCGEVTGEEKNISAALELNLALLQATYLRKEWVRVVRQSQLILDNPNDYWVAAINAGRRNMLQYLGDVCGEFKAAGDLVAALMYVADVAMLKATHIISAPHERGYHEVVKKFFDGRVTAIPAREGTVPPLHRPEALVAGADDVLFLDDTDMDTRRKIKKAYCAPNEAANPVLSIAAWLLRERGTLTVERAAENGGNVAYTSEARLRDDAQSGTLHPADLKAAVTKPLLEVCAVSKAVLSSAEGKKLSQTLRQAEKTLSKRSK

[8] = target: T4, Tyrosyl-tRNA synthetase, putative (Trypanosoma cruzi (strain CL Brener)); assay: Trypanosoma cruzi tyrosyl tRNA synthetase (TcYRS) SOP; assay type: functional; details: 30 µM
[9] = target: Chromo domain-containing protein 1 (Saccharomyces cerevisiae (strain ATCC 204508 / S288c) (Baker's yeast)) (UniProt P32657); assay: ScCHD-1 Enzyme Inhibition Assay; assay type: functional; details: 30 µM; further: in the data most compounds retested in dose-response had high values
Chain of Chromo domain-containing protein 1 (Saccharomyces cerevisiae (strain ATCC 204508 / S288c) (Baker's yeast)) (P32657 whole entry, the tested form may be a part): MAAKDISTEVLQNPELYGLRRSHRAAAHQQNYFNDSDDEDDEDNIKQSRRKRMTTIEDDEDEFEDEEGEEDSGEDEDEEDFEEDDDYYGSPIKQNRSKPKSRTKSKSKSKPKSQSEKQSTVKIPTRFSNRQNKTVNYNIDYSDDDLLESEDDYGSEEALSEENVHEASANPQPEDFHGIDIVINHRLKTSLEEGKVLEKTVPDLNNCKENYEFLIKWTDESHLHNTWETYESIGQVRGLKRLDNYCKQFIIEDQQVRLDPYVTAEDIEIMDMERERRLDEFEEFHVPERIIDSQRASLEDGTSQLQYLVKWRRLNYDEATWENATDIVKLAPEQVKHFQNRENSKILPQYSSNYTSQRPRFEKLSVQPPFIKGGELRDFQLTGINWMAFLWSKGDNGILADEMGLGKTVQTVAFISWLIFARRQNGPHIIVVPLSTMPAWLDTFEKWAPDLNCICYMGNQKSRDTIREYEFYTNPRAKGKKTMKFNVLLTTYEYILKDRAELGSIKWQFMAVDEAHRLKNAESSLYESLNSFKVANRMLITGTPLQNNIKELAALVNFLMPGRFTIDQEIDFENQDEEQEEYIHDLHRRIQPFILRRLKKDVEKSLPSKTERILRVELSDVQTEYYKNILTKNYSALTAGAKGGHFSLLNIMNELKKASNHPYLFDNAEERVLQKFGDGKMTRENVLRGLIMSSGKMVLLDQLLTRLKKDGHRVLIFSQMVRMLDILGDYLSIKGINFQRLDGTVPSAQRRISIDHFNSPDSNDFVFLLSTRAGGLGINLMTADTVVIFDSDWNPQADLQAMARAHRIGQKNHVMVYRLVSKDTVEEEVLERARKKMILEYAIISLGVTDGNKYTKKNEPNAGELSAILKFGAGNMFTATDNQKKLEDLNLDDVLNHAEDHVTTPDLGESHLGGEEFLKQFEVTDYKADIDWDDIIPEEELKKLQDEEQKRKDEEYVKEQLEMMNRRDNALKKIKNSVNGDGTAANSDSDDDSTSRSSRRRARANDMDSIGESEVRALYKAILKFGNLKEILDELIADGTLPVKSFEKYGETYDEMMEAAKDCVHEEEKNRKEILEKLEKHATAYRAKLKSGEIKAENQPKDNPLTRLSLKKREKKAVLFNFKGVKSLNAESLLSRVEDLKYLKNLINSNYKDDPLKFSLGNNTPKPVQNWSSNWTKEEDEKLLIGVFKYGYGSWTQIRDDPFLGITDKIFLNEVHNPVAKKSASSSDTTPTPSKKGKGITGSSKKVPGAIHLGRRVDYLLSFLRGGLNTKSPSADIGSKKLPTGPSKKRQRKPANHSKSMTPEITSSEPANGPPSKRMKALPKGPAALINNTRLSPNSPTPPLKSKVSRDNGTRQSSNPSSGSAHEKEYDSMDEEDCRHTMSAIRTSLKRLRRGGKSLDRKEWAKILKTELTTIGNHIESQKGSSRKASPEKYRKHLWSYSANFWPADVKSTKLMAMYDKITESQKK

Chain of Sialic acid-binding Ig-like lectin 9 (Homo sapiens) (Q9Y336 whole entry): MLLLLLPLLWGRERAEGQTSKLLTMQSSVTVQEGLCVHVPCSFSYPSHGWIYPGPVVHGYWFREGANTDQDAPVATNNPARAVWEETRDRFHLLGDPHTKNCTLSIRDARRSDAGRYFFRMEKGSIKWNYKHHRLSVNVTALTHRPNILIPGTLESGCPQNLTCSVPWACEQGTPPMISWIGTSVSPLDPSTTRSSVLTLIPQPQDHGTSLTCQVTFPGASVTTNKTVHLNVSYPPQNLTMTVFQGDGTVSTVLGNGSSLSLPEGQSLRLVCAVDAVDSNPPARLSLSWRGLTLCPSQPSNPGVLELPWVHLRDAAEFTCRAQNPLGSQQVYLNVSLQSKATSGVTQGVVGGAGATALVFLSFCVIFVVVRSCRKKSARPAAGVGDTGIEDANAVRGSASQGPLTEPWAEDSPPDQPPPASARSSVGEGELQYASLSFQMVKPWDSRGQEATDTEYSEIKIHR
Chain of Protein translocase subunit SecA (Escherichia coli (strain K12)) (P10408 whole entry): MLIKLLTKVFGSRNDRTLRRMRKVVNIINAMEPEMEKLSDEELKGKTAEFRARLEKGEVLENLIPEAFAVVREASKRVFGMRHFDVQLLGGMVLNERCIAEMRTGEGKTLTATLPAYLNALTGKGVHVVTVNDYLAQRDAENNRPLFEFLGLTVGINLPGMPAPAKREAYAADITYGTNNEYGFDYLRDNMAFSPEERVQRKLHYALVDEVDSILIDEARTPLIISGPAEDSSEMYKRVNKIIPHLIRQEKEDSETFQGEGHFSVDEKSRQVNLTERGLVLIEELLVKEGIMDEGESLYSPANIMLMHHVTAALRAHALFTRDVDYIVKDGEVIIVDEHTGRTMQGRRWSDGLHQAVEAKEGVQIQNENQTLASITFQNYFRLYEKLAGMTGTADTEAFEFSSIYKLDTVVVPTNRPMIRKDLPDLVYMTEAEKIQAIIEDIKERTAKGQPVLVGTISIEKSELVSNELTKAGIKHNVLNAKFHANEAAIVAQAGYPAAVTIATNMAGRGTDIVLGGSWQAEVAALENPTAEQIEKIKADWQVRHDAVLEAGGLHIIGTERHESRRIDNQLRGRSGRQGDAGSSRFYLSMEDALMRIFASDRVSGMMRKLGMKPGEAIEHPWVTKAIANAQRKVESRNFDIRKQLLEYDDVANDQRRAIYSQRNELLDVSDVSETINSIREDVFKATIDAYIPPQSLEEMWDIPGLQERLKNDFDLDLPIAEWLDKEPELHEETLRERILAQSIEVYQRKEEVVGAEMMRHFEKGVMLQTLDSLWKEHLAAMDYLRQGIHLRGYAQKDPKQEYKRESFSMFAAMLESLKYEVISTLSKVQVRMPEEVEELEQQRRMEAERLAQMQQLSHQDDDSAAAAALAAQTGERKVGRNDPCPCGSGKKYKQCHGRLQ

SMILES	Percent Effect [1] [%]	Percent Effect [2] [%]	Percent Effect [3] [%]	Percent Effect [4] [%]	Percent Effect (Trypanosoma cruzi) [%]	Percent Effect [5] [%]	Percent Effect [6] [%]	Percent Effect (Homo sapiens) [%]	Percent Effect [7] [%]	Percent Effect [8] [%]	Percent Effect [9] [%]
Cc1nn(C)c2sc(C(=O)N3CCCC(n4ccnc4C)C3)cc12 (stereo unspecified)	-3.87	7.89	3.55	2.66	2.82	-5.92	8.92	24.3	4.25	5.2	-4.45
C[S+]([O-])c1nncn1CC(=O)c1ccc2c(c1)CCO2 (stereo unspecified)	-5.7	8.11	-3.44	36.4	3.23	26.6	12.4	-10.5	3.23	16.1	-9.11
CSCC(C)(O)CNC(=O)c1ccc(Br)cc1C (stereo unspecified)	0.706	0	2.08	-6.13	-1.27	-1.74	8.15	-5.12	2.15	6.17	0.55
CCc1cnc(N2C[C@H]3C[C@H](C(=O)N(C)C)[C@@H](C2)O3)nc1	-0.24	13.3	0.237	8.45	0.579	-53.6	2.91	-12.6	5.21	10	-6.38
Cc1n[nH]c(C2CN(C(=O)CCc3ccsc3)CCO2)n1 (stereo unspecified)	-6.4	-2.74	2.76	0.78	0.783	-7.27	-2.13	-11.9	0	2.5	0.695
C1CC(NCc2nc(C3CC3)no2)CN(Cc2noc(C3CC3)n2)C1 (stereo unspecified)	-2.33	24.3	-2.39	-3.6	-6.32	-12.4	11.2	27	-0.493	6.17	-4.12
O=C(CN1CCCCC1Cn1cccn1)NC1CCN(C2CC2)CC1 (stereo unspecified)	-0.952	0	-4.99	6.13	-1.16	-4.29	13.3	1.18	0.529	2.44	-1.27
O=C(Cn1cnnn1)N1CCCCC1Cn1cccn1 (stereo unspecified)	-4.89	5.06	-3.21	-2.69	-6.52	-3.04	0.901	25.2	-3.45	-11.4	-5.05
O=C(CCCc1cn[nH]c1)N1CCOCC(O)C1 (stereo unspecified)	-5.63	0	-4.88	-7.04	0	-0.455	5.86	-11.9	5.38	10	-3.63
Cc1nnc(C2Cc3ccccc3CN2Cc2ncc(C(C)(C)C)o2)o1 (stereo unspecified)	-1.87	15.6	3.3	-12.9	-3.82	-1.05	20.8	27.9	8.57	11.8	-17.8
O=C(c1ncccn1)N1C[C@H]2CCC[C@@]2(COCc2ccncc2)C1	-1.29	23.4	-4.05	-10.3	4.63	4.52	13.9	11.8	3.17	14.1	-11.1
CC(C)Oc1ccccc1C1CC(=O)Nc2c1cnn2C (stereo unspecified)	-2.1	-15.8	7.56	5.91	-3.21	-7.1	15.6	15.6	-2.13	2.6	-0.488
CCCn1c(C)c(CC(=O)NC)c2c1CC(C)(C)CC2=O	-4.47	2.6	-16	0.225	-1.08	-6.9	2.66	2.97	5.38	8.64	2.86
O=C(COc1cccc2c1CCC2=O)NCc1ccccc1F	-2.77	13.2	2.6	-2.18	4.58	11.8	9.49	11	3.19	10.4	-2.42
COCCOCC(=O)Nc1ccc(Br)cc1F	-4.21	10.5	-1.83	4.08	3.8	-5.92	1.63	9.23	1.06	7.79	-2.27
COc1ccc(-n2cnnc2SCC(C)(C)O)cn1	-0.589	2.67	-3.7	25.4	3.02	16.7	-5.75	15.9	3.83	3.7	-1.24
